# According to the supplement of paper PMC9492666:
# Where a name gives a salt, the structure may show the parent alone.
# Assays:
# HCC1937 = assay: relative cell viability, compound + RSL3, vs DMSO (fraction of DMSO control); higher = less growth inhibition; conditions: 72 h
# MDA-MB-231 = assay: as above; conditions: 72 h
# 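Note: breast cancer cell viability read out with the CCK-8 kit after co-treatment of each compound with the ferroptosis inducer RSL3.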
compound,measurement,setting,value
CC(=O)O[C@H](CC=C(C)C)C1=CC(=O)c2c(O)ccc(O)c2C1=O [Acetyl shikonin] + COC(=O)c1ccc([C@H]2c3[nH]c4ccccc4c3C[C@H](C(=O)OC)N2C(=O)CCl)cc1 [RSL3],relative cell viability,HCC1937,0.665
same,relative cell viability,MDA-MB-231,0.681
C[C@@H]1OCC2(CCN(c3cnc(Sc4ccnc(N)c4Cl)c(N)n3)CC2)[C@@H]1N + COC(=O)c1ccc([C@H]2c3[nH]c4ccccc4c3C[C@H](C(=O)OC)N2C(=O)CCl)cc1 [RSL3],relative cell viability,HCC1937,0.378
same,relative cell viability,MDA-MB-231,0.71
Nn1nnc2ccccc21 [1-Aminobenzotriazole] + COC(=O)c1ccc([C@H]2c3[nH]c4ccccc4c3C[C@H](C(=O)OC)N2C(=O)CCl)cc1 [RSL3],relative cell viability,HCC1937,0.528
same,relative cell viability,MDA-MB-231,0.758
Nc1ccc(C(=O)O)c(O)c1 [Aminopar] + COC(=O)c1ccc([C@H]2c3[nH]c4ccccc4c3C[C@H](C(=O)OC)N2C(=O)CCl)cc1 [RSL3],relative cell viability,HCC1937,0.822
same,relative cell viability,MDA-MB-231,0.662
Nc1ccc(O)c(C(=O)O)c1 [Mesalamine] + COC(=O)c1ccc([C@H]2c3[nH]c4ccccc4c3C[C@H](C(=O)OC)N2C(=O)CCl)cc1 [RSL3],relative cell viability,HCC1937,0.635
same,relative cell viability,MDA-MB-231,0.592
O=C(OC(C(F)(F)F)C(F)(F)F)N1CCC(C(O)(c2ccc3c(c2)OCO3)c2ccc3c(c2)OCO3)CC1 + COC(=O)c1ccc([C@H]2c3[nH]c4ccccc4c3C[C@H](C(=O)OC)N2C(=O)CCl)cc1 [RSL3],relative cell viability,HCC1937,0.551
same,relative cell viability,MDA-MB-231,0.551
Cc1cc(C)c(S(=O)(=O)N(CCc2cccc(Br)c2)Cc2ccc(-c3cccc(S(C)(=O)=O)c3)cc2)c(C)c1 + COC(=O)c1ccc([C@H]2c3[nH]c4ccccc4c3C[C@H](C(=O)OC)N2C(=O)CCl)cc1 [RSL3],relative cell viability,HCC1937,0.636
same,relative cell viability,MDA-MB-231,0.475
CC(C)Cc1ccc([C@H](C)C(=O)O)cc1 [Dexibuprofen] + COC(=O)c1ccc([C@H]2c3[nH]c4ccccc4c3C[C@H](C(=O)OC)N2C(=O)CCl)cc1 [RSL3],relative cell viability,HCC1937,1.03
same,relative cell viability,MDA-MB-231,0.606
O=c1c(-c2ccc(O)cc2)coc2cc(O)ccc12 [Daidzein] + COC(=O)c1ccc([C@H]2c3[nH]c4ccccc4c3C[C@H](C(=O)OC)N2C(=O)CCl)cc1 [RSL3],relative cell viability,HCC1937,0.865
same,relative cell viability,MDA-MB-231,0.608
O=C(CN1CCN(C(=O)c2ccco2)CC1)Nc1cc(C(F)(F)F)ccc1Cl + COC(=O)c1ccc([C@H]2c3[nH]c4ccccc4c3C[C@H](C(=O)OC)N2C(=O)CCl)cc1 [RSL3],relative cell viability,HCC1937,0.268
same,relative cell viability,MDA-MB-231,0.373
COc1cccc(CNc2ccc(S(=O)(=O)Nc3nc4ccccc4s3)cc2)c1O + COC(=O)c1ccc([C@H]2c3[nH]c4ccccc4c3C[C@H](C(=O)OC)N2C(=O)CCl)cc1 [RSL3],relative cell viability,HCC1937,0.583
same,relative cell viability,MDA-MB-231,0.657
CN(CCOc1ccc(CC2SC(=O)NC2=O)cc1)c1ccccn1 (centres undefined) [Rosiglitazone maleate] + COC(=O)c1ccc([C@H]2c3[nH]c4ccccc4c3C[C@H](C(=O)OC)N2C(=O)CCl)cc1 [RSL3],relative cell viability,HCC1937,0.758
same,relative cell viability,MDA-MB-231,0.516
OC[C@H]1O[C@@H](Oc2cc(O)cc(/C=C/c3ccc(O)cc3)c2)[C@H](O)[C@@H](O)[C@@H]1O [Polydatin] + COC(=O)c1ccc([C@H]2c3[nH]c4ccccc4c3C[C@H](C(=O)OC)N2C(=O)CCl)cc1 [RSL3],relative cell viability,HCC1937,0.749
same,relative cell viability,MDA-MB-231,0.608
N#Cc1c(O)c2c(-c3ccc(-c4ccccc4O)cc3)csc2[nH]c1=O + COC(=O)c1ccc([C@H]2c3[nH]c4ccccc4c3C[C@H](C(=O)OC)N2C(=O)CCl)cc1 [RSL3],relative cell viability,HCC1937,0.412
same,relative cell viability,MDA-MB-231,0.423
c1cc(-c2cnn3cc(-c4ccc(OCCN5CCCCC5)cc4)cnc23)ccn1 [Dorsomorphin] + COC(=O)c1ccc([C@H]2c3[nH]c4ccccc4c3C[C@H](C(=O)OC)N2C(=O)CCl)cc1 [RSL3],relative cell viability,HCC1937,0.123
same,relative cell viability,MDA-MB-231,0.31
CC(C)OC(=O)CCC/C=C\C[C@@H]1[C@@H](CC[C@@H](O)CCc2ccccc2)[C@H](O)C[C@@H]1O [Latanoprost] + COC(=O)c1ccc([C@H]2c3[nH]c4ccccc4c3C[C@H](C(=O)OC)N2C(=O)CCl)cc1 [RSL3],relative cell viability,HCC1937,1.03
same,relative cell viability,MDA-MB-231,0.597
O=C(CCCCCCCC(=O)NCCO)NCCO [Adelmidrol] + COC(=O)c1ccc([C@H]2c3[nH]c4ccccc4c3C[C@H](C(=O)OC)N2C(=O)CCl)cc1 [RSL3],relative cell viability,HCC1937,0.659
same,relative cell viability,MDA-MB-231,0.651
O=S(=O)(Nc1ccc(C(O)(C(F)(F)F)C(F)(F)F)cc1)c1cccs1 + COC(=O)c1ccc([C@H]2c3[nH]c4ccccc4c3C[C@H](C(=O)OC)N2C(=O)CCl)cc1 [RSL3],relative cell viability,HCC1937,0.617
same,relative cell viability,MDA-MB-231,0.63
COC(=O)c1cc(Cl)c(O)c(S(=O)(=O)Nc2cc(-c3ccccc3)c(F)cc2F)c1 + COC(=O)c1ccc([C@H]2c3[nH]c4ccccc4c3C[C@H](C(=O)OC)N2C(=O)CCl)cc1 [RSL3],relative cell viability,HCC1937,0.45
same,relative cell viability,MDA-MB-231,0.573
CC(C)(Oc1ccc(CCNC(=O)c2ccc(Cl)cc2)cc1)C(=O)O [Bezafibrate] + COC(=O)c1ccc([C@H]2c3[nH]c4ccccc4c3C[C@H](C(=O)OC)N2C(=O)CCl)cc1 [RSL3],relative cell viability,HCC1937,0.594
same,relative cell viability,MDA-MB-231,0.518
CC(C)OC(=O)C(C(=O)OC(C)C)=C1SC=CS1 [Malotilate] + COC(=O)c1ccc([C@H]2c3[nH]c4ccccc4c3C[C@H](C(=O)OC)N2C(=O)CCl)cc1 [RSL3],relative cell viability,HCC1937,0.337
same,relative cell viability,MDA-MB-231,0.547
O=C(NNc1ccccc1)c1ccncc1 [PluriSln 1] + COC(=O)c1ccc([C@H]2c3[nH]c4ccccc4c3C[C@H](C(=O)OC)N2C(=O)CCl)cc1 [RSL3],relative cell viability,HCC1937,0.418
same,relative cell viability,MDA-MB-231,0.656
CC(C)(Oc1ccc(C(=O)c2ccc(Cl)cc2)cc1)C(=O)O [Fenofibric acid] + COC(=O)c1ccc([C@H]2c3[nH]c4ccccc4c3C[C@H](C(=O)OC)N2C(=O)CCl)cc1 [RSL3],relative cell viability,HCC1937,0.536
same,relative cell viability,MDA-MB-231,0.535
"COc1ccc(-c2coc3cc(OC)ccc3c2=O)cc1 [4',7-Dimethoxyisoflavone] + COC(=O)c1ccc([C@H]2c3[nH]c4ccccc4c3C[C@H](C(=O)OC)N2C(=O)CCl)cc1 [RSL3]",relative cell viability,HCC1937,0.251
same,relative cell viability,MDA-MB-231,0.36
CC1=C(C)C(=O)C(C(CCCCCC(=O)O)c2ccccc2)=C(C)C1=O (centres undefined) [Seratrodast] + COC(=O)c1ccc([C@H]2c3[nH]c4ccccc4c3C[C@H](C(=O)OC)N2C(=O)CCl)cc1 [RSL3],relative cell viability,HCC1937,0.948
same,relative cell viability,MDA-MB-231,0.578
CCN(CC)c1ccc(C=NNC(=O)c2ccncc2)c(O)c1 + COC(=O)c1ccc([C@H]2c3[nH]c4ccccc4c3C[C@H](C(=O)OC)N2C(=O)CCl)cc1 [RSL3],relative cell viability,HCC1937,0.265
same,relative cell viability,MDA-MB-231,0.611
CCN(CC)CCCC(C)Nc1c2ccc(Cl)cc2nc2ccc(OC)cc12 (centres undefined) [Quinacrine dihydrochloride] + COC(=O)c1ccc([C@H]2c3[nH]c4ccccc4c3C[C@H](C(=O)OC)N2C(=O)CCl)cc1 [RSL3],relative cell viability,HCC1937,0.301
same,relative cell viability,MDA-MB-231,0.283
CCOP(=O)(OCC)C(=Cc1cc(C(C)(C)C)c(O)c(C(C)(C)C)c1)P(=O)(OCC)OCC + COC(=O)c1ccc([C@H]2c3[nH]c4ccccc4c3C[C@H](C(=O)OC)N2C(=O)CCl)cc1 [RSL3],relative cell viability,HCC1937,0.274
same,relative cell viability,MDA-MB-231,0.448
CC(C)=CCC[C@](C)(O[C@@H]1O[C@H](CO)[C@@H](O)[C@H](O)[C@H]1O)[C@H]1CC[C@]2(C)[C@@H]1[C@H](O)C[C@@H]1[C@@]3(C)CC[C@H](O[C@@H]4O[C@H](CO)[C@@H](O)[C@H](O)[C@H]4O[C@@H]4O[C@H](CO)[C@@H](O)[C@H](O)[C@H]4O)C(C)(C)[C@@H]3CC[C@]12C [Ginsenoside Rd] + COC(=O)c1ccc([C@H]2c3[nH]c4ccccc4c3C[C@H](C(=O)OC)N2C(=O)CCl)cc1 [RSL3],relative cell viability,HCC1937,0.616
same,relative cell viability,MDA-MB-231,0.478
CCCCCCCCCc1ccc(B(O)O)cc1 [4-Nonylphenylboronic acid] + COC(=O)c1ccc([C@H]2c3[nH]c4ccccc4c3C[C@H](C(=O)OC)N2C(=O)CCl)cc1 [RSL3],relative cell viability,HCC1937,0.546
same,relative cell viability,MDA-MB-231,0.732
C[N+](C)(C)CC(O)CC(=O)[O-] (stereo not drawn) [L(-)-Carnitine] + COC(=O)c1ccc([C@H]2c3[nH]c4ccccc4c3C[C@H](C(=O)OC)N2C(=O)CCl)cc1 [RSL3],relative cell viability,HCC1937,0.621
same,relative cell viability,MDA-MB-231,0.523
CC(C)(C)NC(=O)[C@H]1CC[C@H]2[C@@H]3CC[C@H]4NC(=O)C=C[C@]4(C)[C@H]3CC[C@]12C [Finasteride] + COC(=O)c1ccc([C@H]2c3[nH]c4ccccc4c3C[C@H](C(=O)OC)N2C(=O)CCl)cc1 [RSL3],relative cell viability,HCC1937,0.885
same,relative cell viability,MDA-MB-231,0.645
"CCCCCCCCCCC#CC#CCCCCCCCCC(=O)O [10,12-Tricosadiynoic acid] + COC(=O)c1ccc([C@H]2c3[nH]c4ccccc4c3C[C@H](C(=O)OC)N2C(=O)CCl)cc1 [RSL3]",relative cell viability,HCC1937,0.4
same,relative cell viability,MDA-MB-231,0.634
CCCCCCCCCCCCCCOc1ccc(C(=O)OCC(=O)N(C)CC(=O)OCC)o1 [Olumacostat Glasaretil] + COC(=O)c1ccc([C@H]2c3[nH]c4ccccc4c3C[C@H](C(=O)OC)N2C(=O)CCl)cc1 [RSL3],relative cell viability,HCC1937,0.281
same,relative cell viability,MDA-MB-231,0.278
C=C1C[C@]2(O)O[C@@]3(CC2=C(C)C)[C@@H](C)CC[C@@H]13 [Isocurcumenol] + COC(=O)c1ccc([C@H]2c3[nH]c4ccccc4c3C[C@H](C(=O)OC)N2C(=O)CCl)cc1 [RSL3],relative cell viability,HCC1937,0.612
same,relative cell viability,MDA-MB-231,0.568
Cn1c2cc([S+](C)[O-])sc2c2cnn(Cc3cccc(N)c3)c(=O)c21 (centres undefined) + COC(=O)c1ccc([C@H]2c3[nH]c4ccccc4c3C[C@H](C(=O)OC)N2C(=O)CCl)cc1 [RSL3],relative cell viability,HCC1937,0.402
same,relative cell viability,MDA-MB-231,0.677
O=C(OC(C(F)(F)F)C(F)(F)F)N1CCN(Cc2ccc(C(F)(F)F)cc2N2CCCC2)CC1 + COC(=O)c1ccc([C@H]2c3[nH]c4ccccc4c3C[C@H](C(=O)OC)N2C(=O)CCl)cc1 [RSL3],relative cell viability,HCC1937,0.928
same,relative cell viability,MDA-MB-231,0.613
